RBX1-CUL1 inh: inhibitors of human ROC1-CUL1 ubiquitin ligase activity; P62877+Q13616; in vitro K48 di-Ub FRET, acceptor:donor ratio, 45 min; inhibition, % at 10 µM; 140,000 compounds, 0.6% hits; in the data active = inhibition above about 25%
Target sequence (P62877 whole entry, looked up): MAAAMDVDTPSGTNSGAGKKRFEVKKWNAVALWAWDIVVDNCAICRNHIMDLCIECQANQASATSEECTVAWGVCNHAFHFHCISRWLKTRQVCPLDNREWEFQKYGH
Target sequence (Q13616 whole entry, looked up): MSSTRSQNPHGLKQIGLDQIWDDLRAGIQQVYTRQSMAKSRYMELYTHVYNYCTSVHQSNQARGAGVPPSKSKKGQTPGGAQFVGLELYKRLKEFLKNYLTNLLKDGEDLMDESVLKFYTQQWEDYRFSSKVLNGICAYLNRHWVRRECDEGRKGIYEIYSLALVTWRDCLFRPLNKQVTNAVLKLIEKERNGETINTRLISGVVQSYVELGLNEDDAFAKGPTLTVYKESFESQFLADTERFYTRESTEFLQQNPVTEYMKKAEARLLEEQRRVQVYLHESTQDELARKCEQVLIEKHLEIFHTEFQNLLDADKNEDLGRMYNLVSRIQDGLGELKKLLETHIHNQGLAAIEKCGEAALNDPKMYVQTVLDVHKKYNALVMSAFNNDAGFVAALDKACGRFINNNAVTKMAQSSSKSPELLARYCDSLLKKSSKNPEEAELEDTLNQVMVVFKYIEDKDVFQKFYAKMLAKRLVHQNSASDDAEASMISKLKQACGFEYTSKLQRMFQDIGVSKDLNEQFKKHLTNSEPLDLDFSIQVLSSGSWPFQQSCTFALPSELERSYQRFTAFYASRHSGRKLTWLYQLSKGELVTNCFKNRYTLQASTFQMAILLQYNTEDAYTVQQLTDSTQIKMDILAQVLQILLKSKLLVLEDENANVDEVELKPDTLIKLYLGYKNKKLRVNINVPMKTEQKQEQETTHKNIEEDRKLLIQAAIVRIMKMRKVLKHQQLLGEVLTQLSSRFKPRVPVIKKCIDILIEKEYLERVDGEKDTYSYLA
Numbers without * were called inactive. The sample as a whole holds a higher share of hits than the screen did.

SMILES	RBX1-CUL1 inh
Cc1nc(N2C(=O)C(=O)C(C(=O)c3ccccc3)C2c2ccc(Br)cc2)sc1C (stereo unspecified)	0
O=C1C(=O)N(c2ccccn2)C(c2ccccc2Cl)C1C(=O)c1ccccc1 (stereo unspecified)	29*
Cc1cccc(-c2nn3c(C)nnc3s2)c1	-5
COC1CCN(Cc2cnc(S(=O)(=O)C(C)C)n2Cc2ccccc2F)CC1	-3
COc1ccc(-c2cc(-c3cccs3)nc3sc(C(=O)Nc4c(C)cccc4C)c(N)c23)cc1	12
O=C(N/N=C/c1cccc(Cl)c1Cl)c1ccc(O)c(O)c1	55*
O=C(O)c1cccnc1SC1CC(=O)N(C2CCCCC2)C1=O (stereo unspecified)	11
CO[C@@H]1O[C@@H]2COC(c3ccccc3)O[C@H]2[C@H](OC(=O)c2ccccc2)[C@H]1OC(=O)c1ccccc1 (stereo partly specified)	-8
O=c1oc2c(cc(NS(=O)(=O)c3ccc4ccccc4c3)c3ccccc32)s1	12
CC(C)/C(=N\NC(=O)C(O)c1ccccc1)c1ccccc1 (stereo unspecified)	-3
Cc1oc(-c2ccc(NC(=O)Cc3ccccc3)cc2)nc1CNC(=O)CCC(C)C	-1
Cc1cc(CN(C)C(=O)Nc2ncn[nH]2)on1	2
CCOC(=O)c1cc(C(=O)Nc2ccc(CN3CCCCC3)cc2)n(C)n1	-15
Cc1nonc1C(=O)N=Nc1c2ccccc2c2nc3no[nH]c3nc12	45*
CSCCC(=O)N1CCCC(C(=O)c2ccc(Cl)cc2)C1 (stereo unspecified)	15
COc1ccc(NC(=O)c2cccc(Cl)c2)cc1	8
O=C1CC=Cc2ccc(O)c(O)c2C1=O	53*
CC(CS(=O)(=O)c1ccc2ccccc2c1)N1CCN(C)CC1 (stereo unspecified)	-2
CN=C1CC=C(Br)C=C(C(=O)/C=C/c2ccc(C#N)cc2)C1=O	4
Nc1ccc(Br)c2cccnc12	62*
CC(C)c1nnc(-c2ccc(Cl)cc2)c(NCCCN(C)C)n1	4
CCOc1ccccc1NC(=O)c1ccc(C(C)(C)C)cc1	-1
CCOC(=O)c1ccc(N2NC(=O)/C(=C/c3ccc(OC(=O)c4cccs4)c(OC)c3)C2=O)cc1	24
O=C1N=c2ccccc2=C1c1sc(Nc2ccc(Br)cc2)nc1O	4
CCOc1cc(/C=C2\C(=O)NN(c3ccccc3)C2=O)cc(Br)c1OCc1ccc(C)cc1	9
SMILES	RBX1-CUL1 inh
CCOc1cc(C2C(C(=O)c3cc4ccccc4o3)C(=O)C(=O)N2c2nnc(SCc3ccccc3)s2)ccc1O (stereo unspecified)	65*
O=C(CSc1nnnn1-c1ccccc1Cl)Nc1ccc(OC(F)(F)Cl)cc1	-10
O=C1OC(c2ccccc2)=N/C1=C\c1ccc(-c2ccc(C(=O)O)cc2)o1	13
Cc1noc(C)c1C(=O)Nc1cc(C(F)(F)F)ccc1F	6
Cc1ccc(C(=O)Nc2ccc(F)cc2)cc1S(=O)(=O)N1CCOCC1	-4
O=c1oc2c(cc(NS(=O)(=O)c3ccc(Br)cc3)c3ccccc32)s1	2
CCOc1ccc(N2CC(C(=O)Nc3ccc(Br)c(OC)c3)CC2=O)cc1 (stereo unspecified)	0
COc1ccc2c(c1)Cc1sc(NC(=O)c3cccc(Br)c3)nc1-2	-18
CN(C(=O)c1ccco1)C(Cc1ccccc1Cl)C1CCN(Cc2cccc3ncccc23)CC1 (stereo unspecified)	-8
Cc1ccccc1S(=O)(=O)NCCC(C)C	-7
O=C1CC(=O)c2sc3nc(-c4ccccc4)ccc3c2N1	1
CCOC(=O)c1ccc(NC(=O)CN2C(=O)S/C(=C/C(C)=C/c3ccccc3)C2=O)cc1	7
CC(=O)N1CCC(C(=O)N2CCN(Cc3ccc(C)cc3)CC2)CC1	0
CN=C1S/C(=C\c2ccc(-c3ccc(Cl)cc3C(=O)O)o2)C(=O)N1C	3
O=C(N=C(Cc1cn(-c2ccccc2)nc1-c1ccc(F)cc1)C(=O)N1CCOCC1)c1ccc(Cl)cc1Cl	-6
COc1cc(/C=C2\C(=O)NN(c3ccccc3)C2=O)cc(OC)c1OC	-2
CN=C1CC=CC=C(C(=O)/C=C/c2ccc3c(c2)OCO3)C1=O	93*
CC(=O)N1CCC(NC2CC(=O)N(Cc3cccc(F)c3)C2)CC1 (stereo unspecified)	4
COc1ccc(C(C2C(=O)Oc3ccc(C)cc3C2=O)C2C(=O)Oc3ccc(C)cc3C2=O)cc1 (stereo unspecified)	69*
C=CCNCCCOc1c(C)cc(Cl)cc1Cl	-15
O=C(O)c1sccc1-c1ccsc1	7
CCSc1nc2sc(C)c(C)c2c(=O)[nH]1	-7
COC(=O)c1ccc(NC(C)=O)c([N+](=O)[O-])c1	5
Cc1ccc(-n2c(C)cc(CC3=NC(=O)N(c4cccc(Cl)c4)C3=O)c2C)nc1	-8
Cc1ncc2c(c1-c1nnn(CC(=O)Nc3cn(C(C)C)nn3)n1)CCCC2	5
SMILES	RBX1-CUL1 inh
Cc1cc(C)cc(NS(=O)(=O)c2cc3[nH]c(=O)c(=O)[nH]c3cc2C)c1	-8
COc1cc(/C=C2\C(=O)NN(c3ccccc3)C2=O)cc(Br)c1OCc1ccccc1C	94*
CC(C)Oc1ccc(C(=O)C2C(=O)C(=O)N(c3ccccn3)C2c2ccc(Cl)cc2)cc1 (stereo unspecified)	-4
CCOC(=O)C1C(=N)N(c2ccccc2C(F)(F)F)C2=C(C(=O)CC(C)(C)C2)C1c1ccc(O)c(OC)c1 (stereo unspecified)	7
COC(=O)/C(C#N)=C/c1c(OC)[nH]c2ccccc12	-10
Cc1ccc(/C=C/C(=O)Nc2nc(-c3ccc(C)c(C)c3)cs2)o1	-4
Clc1nn2nnnc2c2ccccc12	30*
COc1ccc(OC)c(-c2nc(CN(C)Cc3nc(-c4cccnc4)no3)c(C)o2)c1	-1
CCOC(=O)c1c(C)sc(-c2c(-c3cc(C)ccc3C)[nH]c3c2c(=O)n(C)c(=O)n3C)c1O	22
Cc1c(C(=O)O)cccc1-c1ccc(/C=C2\SC(=O)N(CC(=O)Nc3ccc4c(c3)OCO4)C2=O)o1	26*
O=C(O)C1CC1C(=O)c1ccccc1 (stereo unspecified)	-3
CCN=C1CC=C(Br)C=C(C(=O)/C=C/c2ccc(C(F)(F)F)cc2)C1=O	6
O=C1NN(c2ccc(Cl)c(Cl)c2)C(=O)/C1=C/c1cc2c(cc1[N+](=O)[O-])OCO2	64*
Fc1ccc(Sc2nnnn2-c2ccccc2)cc1	-12
COc1ccc(S(=O)(=O)Nc2cc(Sc3ncn[nH]3)c(O)c3ccccc23)cc1	97*
CCOC(=O)c1cc2sc3ccccc3c2s1	-5
COc1c(I)cc(I)cc1/C=C1/C(=O)NN(c2ccc(Cl)cc2)C1=O	47*
C=CCN1C(=O)C(C=Nc2cccnc2Cl)C(=O)N(CCCC)C1=O (stereo unspecified)	-3
Cc1ccc(C2=NC(C(F)(F)F)(C(F)(F)F)N=C(c3cccs3)N2)cc1	-2
Cc1ccc(-n2c(SCC(N)=O)nnc2-c2ccc(Cl)cc2)cc1	4
Cc1ccc(C)c(-c2nc(N)sc2C)c1	0
O=C1NN(c2cccc(C(F)(F)F)c2)C(=O)/C1=C\c1ccc(Br)cc1	5
CC1=NN(c2ccccc2)C(=O)/C1=C/c1cn(CN2CCOCC2)c2ccccc12	5
CC(NC(=O)c1ccccc1F)c1ccccc1 (stereo unspecified)	-12
O=C(O)c1sc(Cl)cc1/C=C\c1ccccc1	-4
CCC(CC)C(=O)N1c2ccccc2C(C)(c2ccccc2)CC1(C)C (stereo unspecified)	28*
CCOC(=O)c1c(C)sc(-c2c(-c3cc(C)ccc3C)[nH]c3c2c(=O)[nH]c(=O)n3C)c1O	49*
CCCCCCc1cc(C2C(c3ccccc3)=NN=CN2O)c(O)cc1O (stereo unspecified)	23
Cc1ccccc1Cn1nnc2c1C(=O)c1ccccc1C2=O	12
CN(C1CCOCC1)C1CCCN(CCc2ccccc2)C1 (stereo unspecified)	1

Screening data deposited in PubChem BioAssay by Pan Lab, Icahn School of Medicine at Mount Sinai.
